TGFb SMAD3 inh: blocks TGF-b signaling. AID 588855. HepG2 CAGA-GFP TGF-b/SMAD3 reporter, GFP fluorescence, 18 h; TGF-beta stimulated, 500 pg/mL final. hit rate 1.2% among 410,000. Potency, µM (titrated, usually from 46.1 µM), actives largely listed as inhibitors; note: nearly all actives have a fitted effect of over 65% in size
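HEPG2 CAGA-GFP cells (1000/well, DMEM with 1% FBS) were pre-incubated 2 h at 37 degrees C, given compound by pin tool, then stimulated with TGF-beta at 500 pg/mL final for 18 h before per-cell GFP fluorescence imaging.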
HT1080-NT tox: kills 2HG-producing HT-1080-NT fibrosarcoma cells; Potency, µM (top dose mostly 46.1 µM), most hits filed as cytotoxic; hit rate 1.6% among 360,000; HT-1080-NT fibrosarcoma viability, CellTiter-Glo ATP luminescence, 48 h; AID 686970;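 note: NT is the 2HG producing partner of a matched IDH1 knockdown line; nearly all actives have a fitted effect of over 55% in size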
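Read-out is CellTiter-Glo luminescence after 10 minutes at room temperature, following 48 hours' compound treatment of HT-1080-NT cells (750 cells/well, RPMI, 5% FBS, 37 degrees C).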
TDP1 cell CPT: DT40-hTDP1 cell growth loss with CPT | chicken DT40 Tdp1-/-;hTDP1 cells + 20 nM CPT, ATP luminescence, 48 h | Potency, µM (top dose mostly 46.2 µM), usual class: inhibitors | hit rate 12% among 420,000; note: nearly all actives have a fitted effect of over 55% in size
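Cell growth measured by CellTiter-Glo luminescence after a minimum 48 h, 37 C compound exposure with 20 nM CPT in Tdp1-knockout DT40 cells stably expressing hTDP1, seeded 400/well; qHTS titration format.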
HepG2 tox-1: counter-screen for TGF-b inhibitors: cytotoxicity in HepG2 cells. HepG2 CAGA-GFP viability, ATP luminescence, 18 h. Potency, µM (top dose mostly 46.1 µM), hits mostly cytotoxic. hit rate 0.76% among 410,000. AID 588856
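CellTiter-Glo luminescence gave cytotoxicity after 18 hours at 37 degrees C. The cells were HepG2 CAGA-GFP in 1% FBS DMEM, stimulated with 500 pg/mL TGF-beta after compound addition. %Activity was normalised to no-cell wells (complete cell-killing) and DMSO (no toxicity), and curves were fitted and classified.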
TDP1 cell noCPT: qHTS for Inhibitors of human tyrosyl-DNA phosphodiesterase 1 (TDP1): qHTS in cells in absence of CPT; DT40 Tdp1-/- hTDP1 cells, no CPT, ATP luminescence, 48 h; Potency, µM (series often up to 46.2 µM), hits mostly inhibitors; hit rate 15% among 420,000; note: nearly all actives have a fitted effect of over 55% in size
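Chicken DT40 Tdp1-/- cells complemented with human TDP1, screened without camptothecin (DMSO vehicle only), 400 cells/well. Compounds pin-transferred, cells incubated at 37 °C for at least 48 hr. Growth read as ATP-dependent luminescence (CellTiter-Glo, 30 min at RT).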
HT1080 IDH1KD tx: kills HT-1080 cells with IDH1 knockdown; HT-1080 IDH1 knockdown viability, ATP luminescence, 48 h; AID 686971; hit rate 2% among 360,000; Potency, µM (highest dose often 46.1 µM), hits mostly cytotoxic
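Cytotoxicity counter-line: IDH1KD HT-1080, 48 h, CellTiter-Glo. Curves classed by r2, magnitude and activity.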
TGFb CAGA inh: confirmation of TGF-b signaling inhibitors in HepG2 reporter cells | shares compounds with TGFb SMAD3 inh | HepG2 CAGA-GFP TGF-b reporter, GFP fluorescence, 18 h; cells stimulated with TGF-beta, 500 pg/mL | Potency, µM (highest dose often 46.1 µM), hits mostly inhibitors | hit rate 63% among 1,600 | AID 720534; note: nearly all actives have a fitted effect of over 65% in size
HepG2 tox-2: toxic to HepG2 cells in TGF-b counterscreen | shares compounds with TGFb SMAD3 inh | HepG2 CAGA-GFP viability, ATP luminescence, 18 h; cells stimulated with TGF-beta, 500 pg/mL | Potency, µM (top dose mostly 46.1 µM), hits mostly inhibitors | hit rate 27% among 1,600 | AID 720535; note: nearly all actives have a fitted effect of over 70% in size
TGFb CCL64 inh: TGF-b inhibition, CCL64 orthogonal assay. shares compounds with TGFb SMAD3 inh. CCL64 CAGA-GFP reporter, TGF-b stimulated, GFP fluorescence, 18 h. Potency, µM (top dose mostly 46.1 µM), hits mostly inhibitors. hit rate 41% among 1,600; note: nearly all actives have a fitted effect of over 65% in size
COP TGFb inh: validation of TGF-b inhibitors in HepG2 COP promoter reporter; shares compounds with TGFb SMAD3 inh; HepG2 COP-GFP TGF-b reporter, GFP fluorescence, 18 h; cells stimulated by added recombinant TGF-beta; Potency, µM (series often up to 46.1 µM), most hits filed as inhibitors; hit rate 3% among 1,600; note: nearly all actives have a fitted effect of over 70% in size
Numbers stand for hits; i = inactive; ? = inconclusive; nt = not tested or not shown; ! = not active in a repeat; [ ] = remark or other dose. A selection: hits, their analogues and other compounds. The true share with any hit is near 17%. Calls come from the whole dose curve; as a rule, active = well fitted curve in the direction sought with a large enough effect; inconclusive = small, poorly fitted or top-dose-only effect, or another doubt; inactive = no such curve, though single readings can be large; an effect the other way counts as inactive or inconclusive.

SMILES	TGFb SMAD3 inh	HT1080-NT tox	TDP1 cell CPT	HepG2 tox-1	TDP1 cell noCPT	HT1080 IDH1KD tx	TGFb CAGA inh	HepG2 tox-2	TGFb CCL64 inh	COP TGFb inh
CN1CC(=O)N(CC(=O)Nc2cccc(C#N)c2)c2ccccc2C1=O	i	nt	i	i	i	nt	nt	nt	nt	nt
O=C(Oc1c(CN2CCOCC2)cc(Cl)c2cccnc12)c1cccs1	7.1µM	2.9µM	4.1µM	i	4.6µM	3.7µM	?	?	16µM	i
CCOCCN1CCN(C(=O)CN2CCCC2=O)CC1	i	i	i	i	i	i	nt	nt	nt	nt
Cc1ccc(CNCc2ccc3c(c2)n(C)c(=O)n3C)cc1	i	nt	i	i	i	nt	nt	nt	nt	nt
COc1ncc2nc(CCc3ccccc3)c(=O)n(CCc3ccccc3)c2n1	nt	nt	?	nt	i	nt	nt	nt	nt	nt
CCc1ccccc1NC(=O)Cn1c(SCc2ccc(F)cc2)nc2ccncc21	?	nt	i	i	i	nt	nt	nt	nt	nt
O=C(NCc1ccccc1)C1CCN(c2ncnc3c2nc2n3CCCCC2)CC1	i	nt	i	i	i	nt	nt	nt	nt	nt
Cc1ccc(Nc2nc(NCc3cccs3)nc3ccsc23)c(C)c1	12.6µM	?	23.1µM	i	9.2µM	?	6.51µM	?	?	i
CN(C(=O)c1ccc(NC(=O)Cc2cccc(NC(=O)C3CCN(C(=O)C4CCCC4)CC3)c2)cc1)C1CC1	i	i	i	i	?	i	nt	nt	nt	nt
C[C@H]1CN(CCc2ccccc2)C(=O)[C@@H]1CC(=O)Nc1ccc(Br)cc1	i	i	i	i	i	i	nt	nt	nt	nt
COc1ccccc1-c1cc(NC=O)c2ncc(-c3cccc(C(=O)N(C)C)c3)n2c1	7.9µM	?	?	i	?	?	5.2µM	i	?	i
Cc1ccc(C2CC(=O)c3cnn(-c4nc(C)cc(C)n4)c3C2)cc1 (stereo unspecified)	i	i	i	i	i	i	nt	nt	nt	nt
CN(C)c1ccc(/C=C(/NC(=O)c2ccccc2)C(=O)NCCN2CCOCC2)cc1	i	i	i	i	i	i	nt	nt	nt	nt
CN(C)CCn1c2c(c(SCC(=O)N3CCc4ccccc43)nc1=O)CCCC2	i	i	i	i	?	i	nt	nt	nt	nt
CCOc1cc2c(cc1O)C(=NOC)CC1C2CCC2(C)C(O)CCC12 (stereo unspecified)	18µM	1.6µM	0.92µM	i	0.82µM	1.5µM	7.3µM	i	7.3µM	i
Cc1ccc(C)c(NS(=O)(=O)c2cc(C(=O)NCCC3=CCCCC3)ccc2C)c1	20µM	?	?	i	?	?	?	?	?	i
COc1cc2c(c(OC)c1OC)-c1ccc(OC)c(=O)cc1C(NC(=O)c1ccccc1)CC2 (stereo unspecified)	?	0.073µM	0.0092µM	i	0.018µM	0.021µM	?	i	?	?
N#Cc1c(-c2ccc(F)cc2)cc(-c2cccs2)nc1SCC(=O)O	i	i	i	i	?	i	nt	nt	nt	nt
COCCNc1nc(NCc2cccs2)nc2ccsc12	12.6µM	i	?	i	25.9µM	i	6.51µM	?	?	i
CCC(C)NS(=O)(=O)c1ccc(NC(=O)C(Sc2ccccc2)c2ccccc2)cc1 (stereo unspecified)	13µM	i	?	i	?	?	?	?	?	i
CSc1ncc(C(=O)Nc2ccccc2C(=O)c2ccccc2)c(C)n1	i	nt	i	i	i	nt	nt	nt	nt	nt
C/C(=N\OCc1ccccc1)c1c(O)cc(C(C)C)n(-c2ccccc2)c1=O	i	i	i	i	i	i	nt	nt	nt	nt
O=C(NC(Nc1nc2ccc([N+](=O)[O-])cc2s1)(C(F)(F)F)C(F)(F)F)c1ccccc1Cl	0.45µM	3.3µM	0.33µM	i	0.18µM	2.9µM	0.92µM	1µM	1.5µM	i
N#Cc1sc2nccc(Nc3ccccc3)c2c1N	4.5µM	i	?	i	2.1µM	i	8.2µM	i	i	i
CCn1nc(C)c(/C=N/NC(=O)Cn2nccc2C)c1C	i	i	i	i	i	i	nt	nt	nt	nt
COc1ccc(CCNC(=O)COC(=O)c2sc(C)nc2C)cc1	i	i	i	i	i	i	nt	nt	nt	nt
Cc1ccc(NC(=S)/N=C(\N)Nc2nc(C)c3cc(C)ccc3n2)c(C)c1	10µM	i	21µM	i	12µM	?	4.6µM	i	?	i
O=C1C=C(NC2=CC3OC(c4ccccc4)OCC3OC2=O)CCC1 (stereo unspecified)	10µM	i	8.2µM	i	9.2µM	21µM	10µM	?	13µM	i
O=S(=O)(Oc1ccccc1-c1ccccc1)c1ccccc1	i	i	i	i	?	i	nt	nt	nt	nt

Source: PubChem (National Center for Advancing Translational Sciences (NCATS))
